The list is not random: actives were taken first. Their share in the collection is about 4.2%.
hgDAF-12 ag: activates the H. glycines DAF-12 receptor ligand-binding domain; activation, % at 6.8 µM; HEK293 GAL4-hgDAF12 UAS-luciferase reporter, agonist luminescence; normalized to butyrate control; 1.8% of 370,000 active; AID 687014;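 active means activation above a cutoff set at the mean of all screened compounds plus 3 SD, cut at about 10% in these data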;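 further: 0% = DMSO wells and 100% = sodium butyrate wells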
ssDAF12 agonist: activators of S. stercoralis DAF-12 nuclear receptor. 1% of 370,000 active. activation, % at 6.8 µM. AID 652126. HEK293 ssDAF-12/GRIP1 lit1-tk-luc reporter, luminescence; % of 3 µM dafachronic acid response;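 active means activation above the mean over all tested compounds plus 3 SD, cut at about 0.9% in these data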;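 further: 0% = DMSO-only wells and 100% = 3 µM delta7-dafachronic acid wells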
DAX1 inh: DAX1 (NR0B1) inhibition, primary screen; 1.1% of 370,000 active; HEK293T StAR-luciferase reporter, SF-1/DAX-1 repression relief; inhibition, % at 6.8 µM; AID 652010;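 active means inhibition above the mean over all tested compounds plus 3 SD, cut at about 3.6% in these data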;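 further: 0% = DAX-1 cells with DMSO and 100% = cells lacking DAX-1 with DMSO; higher inhibition means more luminescence from relief of DAX-1 repression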
hcDAF-12 act: activators of H. contortus DAF-12 nuclear receptor; HEK293 hcDAF-12 lit1-tk-luc reporter, luminescence; 0% DMSO, 100% Δ7-dafachronic acid; 1.4% of 370,000 active; activation, % at 6.8 µM; AID 652067;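 active means activation above the mean of all tested compounds plus 3 SD, cut at about 5.5% in these data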;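 further: 100% = response to 3 µM Δ7-dafachronic acid high control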
SMARCA2 act: activators of SMARCA2 function; MG213 cells, MMTV-luciferase reporter, dexamethasone, overnight; activation, % at 9.1 µM; 1% of 370,000 active; in the data active means activation above about 7.8%;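 further: 0% = vehicle wells and 100% = reference activator wells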
DAX1 inh confirm: confirmation of human DAX1 (NR0B1) inhibitors | 87% of 2,400 active | inhibition, % at 6.8 µM | shares compounds with DAX1 inh | HEK293T StAR-promoter luciferase reporter, SF-1/DAX-1 repression | AID 652134;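 active means inhibition above the average of every tested compound plus 3 SD, cut at about 3.8% in these data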;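 further: 0% = DAX-1 cells with DMSO and 100% = no DAX-1 control cells with DMSO; active compounds raise luminescence by relieving repression of the StAR reporter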
SF1 AF2mut Luc: counter-screen for DAX1 inhibitors: nonselective inhibitors with SF-1 AF2 mutant; shares compounds with DAX1 inh; inhibition, % at 6.8 µM; 78% of 2,400 active; HEK293 StAR-luciferase, luminescence;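 active means inhibition above the mean of all tested compounds plus 3 SD, cut at about 3% in these data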;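 further: 0% = DAX-1 transfected cells with DMSO and 100% = cells without DAX-1 with DMSO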
SMARCA2 act conf: SMARCA2 activation, confirmation screen; activation, % at 9.1 µM; AID 652260; shares compounds with SMARCA2 act; 30% of 3,500 active; MG213 cells, MMTV-luciferase with dexamethasone, luminescence, overnight; MG213 cells expressing E1A, Rb sequestered; DMSO wells 0%, reference activator 100%;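 active means activation above its plate's cutoff, the mean activation of tested wells plus 3 SD, cut at about 7.9% in these data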
GAL4-VP16 Luc: counter-screen for SMARCA2 activators: GAL4-VP16 luciferase reporter activation | shares compounds with SMARCA2 act | HEK293 GAL4-VP16 pG5luc reporter, luciferase luminescence; scaled: DMSO wells 0%, SAHA wells 100% | activation, % at 9.1 µM | 41% of 3,500 active;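 active means activation above the solvent-only control well mean plus 3 SD, averaged across control plates, cut at about 5.2% in these data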
LXRb hcDAF ctr: activates human LXR-beta, counter-screen for hcDAF-12 agonists; AID 743027; activation, % at 6.8 µM; HEK293 Gal4-LXR tk-luc reporter, luminescence, 24 h; normalized: DMSO 0%, positive control 100%; 3,400 tested, under 10 active; shares compounds with hcDAF-12 act;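 active means mean percent activation of the reporter above a cutoff set as the average over tested compounds plus their standard deviation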
Target sequence (P55055 whole entry, looked up, the tested form may be a part): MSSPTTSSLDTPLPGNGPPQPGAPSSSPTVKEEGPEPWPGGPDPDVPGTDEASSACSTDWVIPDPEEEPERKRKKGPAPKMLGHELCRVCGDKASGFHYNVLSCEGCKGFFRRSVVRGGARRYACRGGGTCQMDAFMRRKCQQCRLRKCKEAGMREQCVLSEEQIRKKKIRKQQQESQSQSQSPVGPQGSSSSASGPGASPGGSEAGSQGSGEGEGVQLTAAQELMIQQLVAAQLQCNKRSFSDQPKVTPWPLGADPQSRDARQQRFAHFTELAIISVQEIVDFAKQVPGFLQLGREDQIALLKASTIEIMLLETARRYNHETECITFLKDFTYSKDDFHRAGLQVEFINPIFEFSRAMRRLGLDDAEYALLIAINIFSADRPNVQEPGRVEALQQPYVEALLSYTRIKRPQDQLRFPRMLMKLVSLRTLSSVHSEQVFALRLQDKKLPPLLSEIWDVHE
hcDAF12 conf: hcDAF-12 agonism, confirmation assay; HEK293 hcDAF-12 lit1-tk-luc reporter, luminescence; % of Δ7-dafachronic acid response; activation, % at 6.8 µM; 61% of 3,400 active; AID 743032; shares compounds with hcDAF-12 act;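 active means mean activation across triplicate tests above the threshold derived from the earlier primary screen, cut at about 5.5% in these data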;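 further: 0% = DMSO only wells and 100% = 3 µM Δ7-dafachronic acid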
hgDAF12 conf: confirmation of H. glycines DAF-12 agonists; shares compounds with hgDAF-12 ag; HEK293 GAL4-hgDAF12 luciferase reporter, agonist mode; percent of butyrate response; activation, % at 6.8 µM; 80% of 3,300 active;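 active means mean activation over triplicate wells above the hit cutoff derived from the earlier primary screen, cut at about 11% in these data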;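 further: 0% = DMSO low control and 100% = 2 mM sodium butyrate high control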
LXR ag 2: activates human LXR-beta, counter-screen for DAF-12 agonists; shares compounds with hgDAF-12 ag; HEK293 Gal4-LXR luciferase reporter, 24 h; activation, % at 6.8 µM; 3,300 tested, under 10 active; AID 743051;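 active means mean activation of the triplicate above a set limit carried over from the primary screen, none filed active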
The depositor's hits bear a star; x = not tested or not shown.

SMILES	hgDAF-12 ag	ssDAF12 agonist	DAX1 inh	hcDAF-12 act	SMARCA2 act	DAX1 inh confirm	SF1 AF2mut Luc	hgDAF12 conf	LXR ag 2	others
O=C(CC1SC(N2CCCC2)=NC1=O)Nc1ccc(C(=O)Nc2ncccc2O)cc1 (stereo unspecified)	38*	1	25*	3	0	40*	22*	43*	0
Cc1ccc(OCCSc2ncccn2)c(C)c1	23*	0	8.2*	4	0	12*	8.2*	16*	1
CC1CCC(NC(=O)c2cccn2C)CC1 (stereo unspecified)	15*	0	10.0*	4	8.8*	14*	7.4*	14*	1	SMARCA2 act conf=11*;GAL4-VP16 Luc=11*
O=C(O)c1ccccc1C(=O)Nc1cc(-c2ccccc2)[nH]n1	-1	-1	0	-1	-2	x	x	x	x
O=C(NCCCO)/C(=C/c1ccc(-c2cccc([N+](=O)[O-])c2)o1)NC(=O)c1ccccc1	4	-1	-1	-1	1	x	x	x	x
COc1ccc(-n2nc3cc(C)c(NC(C)=O)cc3n2)cc1	18*	0.9*	4.5*	5	8.1*	8.4*	1	9	1	SMARCA2 act conf=5;GAL4-VP16 Luc=8.9*
CC(=O)CCSc1ncnc2sc(-c3ccccc3)cc12	16*	1.2*	13*	4	7	16*	7.9*	13*	1
Clc1cccc(-c2nc(NCCCN3CCOCC3)c3ccccc3n2)c1	-3	-2	0	-1	-3	x	x	x	x
O=C(Nc1ccc2ncccc2c1)c1ccccc1Cl	0	-1	0	0	-1	x	x	x	x
Clc1ccc2nc(-c3cccc(Br)c3)c(Cc3ccccc3)n2c1	5	0	2	2	-1	x	x	x	x
O=C(N/N=C/C(Br)=C/c1ccccc1)C(O)c1ccccc1 (stereo unspecified)	-1	-1	0	-1	6	x	x	x	x
Cc1cccnc1C(NC(=O)C1CCN(Cc2cn(C)c3ccccc23)CC1)c1ccc(Cl)cc1 (stereo unspecified)	0	-1	0	-2	-2	x	x	x	x
CC(C)(C)N/N=C1\CC(c2ccccc2)Oc2ccccc21 (stereo unspecified)	-2	-1	0	3	3	x	x	x	x
Cc1ccc(-c2nc3ccc(C)cn3c2CC2CCCCC2)cc1	21*	2.2*	7.2*	10*	8.1*	3.8*	3.2*	11*	0	SMARCA2 act conf=1;GAL4-VP16 Luc=5.1*;LXRb hcDAF ctr=1;hcDAF12 conf=9.1*
Cc1cccc(C(=O)NC2=NCCS2)c1	18*	1.2*	4.6*	2	3	13*	8.1*	14*	1
CC1(C(=O)NCc2cccc3ccccc23)CCN1C(=O)Cc1ccc(-c2ccccc2)cc1 (stereo unspecified)	1	-2	-3	-3	-6	x	x	x	x
Cn1c(/N=C(\N)c2ccccc2)nc2ccccc21	21*	1.7*	8.4*	14*	6	13*	9.9*	20*	1	LXRb hcDAF ctr=1;hcDAF12 conf=17*
COc1ccc2nc(Nc3ccccc3OC)sc2c1	20*	1.6*	6.4*	11*	3	17*	10*	22*	1	LXRb hcDAF ctr=2;hcDAF12 conf=8.7*
COc1ccc(-c2cn3cc(C(F)(F)F)cc(Cl)c3n2)cc1	23*	2.6*	5.1*	12*	12*	8.7*	6.9*	21*	1	SMARCA2 act conf=5;GAL4-VP16 Luc=11*;LXRb hcDAF ctr=1;hcDAF12 conf=15*
CC(C)(C)c1ccc(S(=O)(=O)N2CCC(C(=O)N3CCN(C4CCCCC4)CC3)CC2)cc1	2	-1	-1	-1	-5	x	x	x	x
COc1ccc2[nH]c3c(c2c1)CCN[C@]31C(=O)N(C)c2ccccc21	0	-1	0	5	0	x	x	x	x
O=C(NC1=NCCS1)c1csc2ccccc12	17*	1.1*	4.5*	8.3*	3	12*	8.1*	19*	1	LXRb hcDAF ctr=2;hcDAF12 conf=10.0*
Cc1ccc2c(CN(C)Cc3ccccc3)cc(=O)oc2c1	14*	1	6.8*	2	11*	6.0*	3	11*	1	SMARCA2 act conf=12*;GAL4-VP16 Luc=11*
COC(=O)c1ccc(-c2nc(-c3cccs3)no2)cc1	14*	1.8*	6.8*	6.8*	11*	3	-2	x	x	SMARCA2 act conf=-4;GAL4-VP16 Luc=8.1*;LXRb hcDAF ctr=1;hcDAF12 conf=4
CNC(=O)c1c(NC(=O)C2=COCCO2)sc2c1CCC(C)C2 (stereo unspecified)	2	-1	-2	-2	4	x	x	x	x
SMILES	hgDAF-12 ag	ssDAF12 agonist	DAX1 inh	hcDAF-12 act	SMARCA2 act	DAX1 inh confirm	SF1 AF2mut Luc	hgDAF12 conf	LXR ag 2	others
O=C(NC(=S)Nc1cc([N+](=O)[O-])ccc1O)c1ccc2c(c1)OCO2	16*	0	10.0*	9.2*	7	16*	7.4*	18*	1	LXRb hcDAF ctr=2;hcDAF12 conf=9.7*
Fc1ccc(Nc2ccc3ccccc3n2)c(F)c1	15*	1.0*	9.7*	9.8*	6	14*	9.4*	20*	1	LXRb hcDAF ctr=2;hcDAF12 conf=9.4*
COc1cccc(-c2ccc(CC[C@H]3O[C@H]4CC[C@@H](CO)O[C@H]4C[C@H]3NS(C)(=O)=O)cc2)c1	2	-1	0	-1	3	x	x	x	x
N=C1N(c2ccccc2)C(=S)C(=Nc2ccccc2)N1c1ccccc1	17*	0	8.6*	9.8*	2	-5	-3	7	0	LXRb hcDAF ctr=0;hcDAF12 conf=1
CCCc1nc2c(C)cc(Br)cn2c1Cc1ccsc1	7	0	-1	1	0	x	x	x	x
CC1(C)Cc2c(C#N)c(NCCN3CCOCC3)nc(-c3ccco3)c2CO1	0	-2	-1	-2	0	x	x	x	x

Screening results as filed in PubChem.
